Assay in all cases: PBM; 200 nM protein, PBS
Common to all, as to conditions: dsDNA, one strand shown

For assay [1], the target named is HOXB9 (Homo sapiens, UniProt P17482 171-250, T197M).
Assay [2] addresses HOXC9 (Homo sapiens, UniProt P31274 178-260, K195R).
In assay [3] the target is HOXA2 (Homo sapiens, UniProt O43364 129-215, R185T).
Assay [4] has as its target HOXB9 (Homo sapiens, UniProt P17482 171-250).
The target in assay [5] is HOXC9 (Homo sapiens, UniProt P31274 178-260).
The target in assay [6] is HOXD13 (Homo sapiens, UniProt P35453 263-343, T313R).
Assay [7] addresses HOXC9 (Homo sapiens, UniProt P31274 178-260, R193K).
The target of assay [8] is HOXA2 (Homo sapiens, UniProt O43364 129-215, R185K).
Assay [9] addresses HOXD13 (Homo sapiens, UniProt P35453 263-343).
The target in assay [10] is HOXD13 (Homo sapiens, UniProt P35453 263-343, T313A).
For assay [11], the target named is HOXB9 (Homo sapiens, UniProt P17482 171-250, R186Q).
The target of assay [12] is HOXC9 (Homo sapiens, UniProt P31274 178-260, R222W).
For assay [13], the target named is HOXA2 (Homo sapiens, UniProt O43364 129-215, Y150S).
Assay [14] deals with HOXA2 (Homo sapiens, UniProt O43364 129-215).
Assay [15] concerns the target HOXC10 (Homo sapiens, UniProt Q9NYD6 254-340).
Assay [16] addresses HOXC10 (Homo sapiens, UniProt Q9NYD6 254-340, K271E).
Assay [17] deals with ALX3 (Homo sapiens, UniProt O95076 139-225, N203Q).
Assay [18] deals with ALX3 (Homo sapiens, UniProt O95076 139-225).
Chain of ALX3 (Homo sapiens, UniProt O95076 139-225) (O95076 139-225): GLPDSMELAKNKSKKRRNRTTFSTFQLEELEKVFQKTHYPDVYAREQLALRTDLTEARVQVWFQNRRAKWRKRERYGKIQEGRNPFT

Chain of HOXD13 (Homo sapiens, UniProt P35453 263-343, T313A) (P35453 263-343 T313A): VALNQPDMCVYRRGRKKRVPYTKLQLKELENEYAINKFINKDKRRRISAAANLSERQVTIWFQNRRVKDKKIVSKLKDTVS
Chain of HOXC10 (Homo sapiens, UniProt Q9NYD6 254-340, K271E) (Q9NYD6 254-340 K271E): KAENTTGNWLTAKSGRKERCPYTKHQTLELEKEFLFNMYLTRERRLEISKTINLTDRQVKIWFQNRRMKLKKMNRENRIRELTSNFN
Chain of HOXC9 (Homo sapiens, UniProt P31274 178-260, K195R) (P31274 178-260 K195R): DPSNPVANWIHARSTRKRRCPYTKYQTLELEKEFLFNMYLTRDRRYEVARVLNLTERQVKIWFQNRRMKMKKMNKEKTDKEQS
Chain of HOXC10 (Homo sapiens, UniProt Q9NYD6 254-340) (Q9NYD6 254-340): as the sequence (Q9NYD6 254-340 K271E) above, with E18K counted along it
Chain of HOXB9 (Homo sapiens, UniProt P17482 171-250, R186Q) (P17482 171-250 R186Q): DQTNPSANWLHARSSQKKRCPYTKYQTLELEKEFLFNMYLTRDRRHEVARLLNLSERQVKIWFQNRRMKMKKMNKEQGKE
Chain of HOXC9 (Homo sapiens, UniProt P31274 178-260, R222W) (P31274 178-260 R222W): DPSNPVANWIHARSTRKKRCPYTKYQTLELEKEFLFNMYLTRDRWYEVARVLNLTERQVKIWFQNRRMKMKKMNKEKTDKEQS
Chain of HOXD13 (Homo sapiens, UniProt P35453 263-343, T313R) (P35453 263-343 T313R): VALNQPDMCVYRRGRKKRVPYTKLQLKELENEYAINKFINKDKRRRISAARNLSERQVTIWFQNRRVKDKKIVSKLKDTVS
Chain of HOXD13 (Homo sapiens, UniProt P35453 263-343) (P35453 263-343): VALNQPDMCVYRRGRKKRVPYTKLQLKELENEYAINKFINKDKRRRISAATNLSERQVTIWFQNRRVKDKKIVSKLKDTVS
Chain of HOXC9 (Homo sapiens, UniProt P31274 178-260) (P31274 178-260): as the sequence (P31274 178-260 R222W) above, with W45R counted along it
Chain of HOXC9 (Homo sapiens, UniProt P31274 178-260, R193K) (P31274 178-260 R193K): as the sequence (P31274 178-260 R222W) above, with R16K, W45R counted along it
Chain of HOXB9 (Homo sapiens, UniProt P17482 171-250, T197M) (P17482 171-250 T197M): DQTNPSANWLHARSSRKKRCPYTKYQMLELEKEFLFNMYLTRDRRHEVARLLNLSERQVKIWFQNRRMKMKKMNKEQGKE
Chain of HOXB9 (Homo sapiens, UniProt P17482 171-250) (P17482 171-250): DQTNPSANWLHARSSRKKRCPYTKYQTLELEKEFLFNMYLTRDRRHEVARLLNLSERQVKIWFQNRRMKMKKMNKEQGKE
Chain of ALX3 (Homo sapiens, UniProt O95076 139-225, N203Q) (O95076 139-225 N203Q): as the sequence (O95076 139-225) above, with N65Q counted along it
Chain of HOXA2 (Homo sapiens, UniProt O43364 129-215) (O43364 129-215): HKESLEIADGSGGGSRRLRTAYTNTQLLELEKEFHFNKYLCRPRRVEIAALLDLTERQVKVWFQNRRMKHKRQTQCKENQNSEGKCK
Chain of HOXA2 (Homo sapiens, UniProt O43364 129-215, R185K) (O43364 129-215 R185K): as the sequence (O43364 129-215) above, with R57K counted along it
Chain of HOXA2 (Homo sapiens, UniProt O43364 129-215, Y150S) (O43364 129-215 Y150S): as the sequence (O43364 129-215) above, with Y22S counted along it
Chain of HOXA2 (Homo sapiens, UniProt O43364 129-215, R185T) (O43364 129-215 R185T): as the sequence (O43364 129-215) above, with R57T counted along it

CGCCACCG: the binding signal with HOXB9 [1] is 8.56 upbm affinity estimate (log intensity, higher = more binding, comparable within an allelic series); with HOXC9 [2], 9.67 upbm affinity estimate (log intensity, higher = more binding, comparable within an allelic series); in the assay with HOXA2 [3] it was 7.25 upbm affinity estimate (log intensity, higher = more binding, comparable within an allelic series); with HOXB9 [4], 8.3 upbm affinity estimate (log intensity, higher = more binding, comparable within an allelic series); with HOXC9 [5], 9.81 upbm affinity estimate (log intensity, higher = more binding, comparable within an allelic series); in the assay with HOXD13 [6], 9.57 upbm affinity estimate (log intensity, higher = more binding, comparable within an allelic series). For the same sequence, the binding signal is 9.64 upbm affinity estimate (log intensity, higher = more binding, comparable within an allelic series) in the assay with HOXC9 [7]; 10.5 upbm affinity estimate (log intensity, higher = more binding, comparable within an allelic series) with HOXA2 [8]; 9.56 upbm affinity estimate (log intensity, higher = more binding, comparable within an allelic series) with HOXD13 [9]; 9.65 upbm affinity estimate (log intensity, higher = more binding, comparable within an allelic series) with HOXD13 [10]; 8.46 upbm affinity estimate (log intensity, higher = more binding, comparable within an allelic series) with HOXB9 [11]; 9.73 upbm affinity estimate (log intensity, higher = more binding, comparable within an allelic series) with HOXC9 [12]. Moreover, the binding signal with HOXA2 [13] was 10.7 upbm affinity estimate (log intensity, higher = more binding, comparable within an allelic series); with HOXA2 [14] it was 7.41 upbm affinity estimate (log intensity, higher = more binding, comparable within an allelic series).

For CATTAAAA, the binding signal was 9.91 upbm affinity estimate (log intensity, higher = more binding, comparable within an allelic series) with HOXB9 [1]; 12.6 upbm affinity estimate (log intensity, higher = more binding, comparable within an allelic series) with HOXC9 [2]; 12.1 upbm affinity estimate (log intensity, higher = more binding, comparable within an allelic series) with HOXC10 [15]; 12 upbm affinity estimate (log intensity, higher = more binding, comparable within an allelic series) with HOXB9 [4]; 12.7 upbm affinity estimate (log intensity, higher = more binding, comparable within an allelic series) with HOXC9 [5]; 12.6 upbm affinity estimate (log intensity, higher = more binding, comparable within an allelic series) with HOXC9 [7]. The binding signal is 11.8 upbm affinity estimate (log intensity, higher = more binding, comparable within an allelic series) with HOXC10 [16]; 11.6 upbm affinity estimate (log intensity, higher = more binding, comparable within an allelic series) with HOXD13 [10]; 11.7 upbm affinity estimate (log intensity, higher = more binding, comparable within an allelic series) with HOXB9 [11]; 11 upbm affinity estimate (log intensity, higher = more binding, comparable within an allelic series) with HOXC9 [12].

Regarding CATAAAAG, the binding signal with HOXB9 [1] was 9.76 upbm affinity estimate (log intensity, higher = more binding, comparable within an allelic series); with HOXC9 [2], 12.6 upbm affinity estimate (log intensity, higher = more binding, comparable within an allelic series); in the assay with HOXC10 [15], 12.4 upbm affinity estimate (log intensity, higher = more binding, comparable within an allelic series); with HOXB9 [4] it was 12 upbm affinity estimate (log intensity, higher = more binding, comparable within an allelic series); with HOXC9 [5], 12.8 upbm affinity estimate (log intensity, higher = more binding, comparable within an allelic series); with HOXD13 [6] it was 10.7 upbm affinity estimate (log intensity, higher = more binding, comparable within an allelic series). Also, the binding signal was 12.7 upbm affinity estimate (log intensity, higher = more binding, comparable within an allelic series) with HOXC9 [7]; 11.8 upbm affinity estimate (log intensity, higher = more binding, comparable within an allelic series) with HOXD13 [9]; 11.8 upbm affinity estimate (log intensity, higher = more binding, comparable within an allelic series) with HOXC10 [16]; 11.6 upbm affinity estimate (log intensity, higher = more binding, comparable within an allelic series) in the assay with HOXD13 [10]; 11.7 upbm affinity estimate (log intensity, higher = more binding, comparable within an allelic series) with HOXB9 [11]; 11.2 upbm affinity estimate (log intensity, higher = more binding, comparable within an allelic series) with HOXC9 [12].

On to GTCATAAA, for which the binding signal with HOXB9 [1] was 9.98 upbm affinity estimate (log intensity, higher = more binding, comparable within an allelic series); with HOXC9 [2], 13.1 upbm affinity estimate (log intensity, higher = more binding, comparable within an allelic series); with HOXC10 [15] it was 12.9 upbm affinity estimate (log intensity, higher = more binding, comparable within an allelic series); in the assay with HOXB9 [4] it was 12.5 upbm affinity estimate (log intensity, higher = more binding, comparable within an allelic series); with HOXC9 [5], 13.1 upbm affinity estimate (log intensity, higher = more binding, comparable within an allelic series); with HOXD13 [6], 10.9 upbm affinity estimate (log intensity, higher = more binding, comparable within an allelic series). For the same sequence, the binding signal with HOXC9 [7] is 13.1 upbm affinity estimate (log intensity, higher = more binding, comparable within an allelic series); with HOXD13 [9], 12.1 upbm affinity estimate (log intensity, higher = more binding, comparable within an allelic series); with HOXC10 [16] it was 12.4 upbm affinity estimate (log intensity, higher = more binding, comparable within an allelic series); with HOXD13 [10] it was 11.8 upbm affinity estimate (log intensity, higher = more binding, comparable within an allelic series); with HOXB9 [11] it was 12.2 upbm affinity estimate (log intensity, higher = more binding, comparable within an allelic series); with HOXC9 [12], 11.2 upbm affinity estimate (log intensity, higher = more binding, comparable within an allelic series).

In the case of CCATAAAA, the binding signal is 10 upbm affinity estimate (log intensity, higher = more binding, comparable within an allelic series) with HOXB9 [1]; 13.3 upbm affinity estimate (log intensity, higher = more binding, comparable within an allelic series) with HOXC9 [2]; 13 upbm affinity estimate (log intensity, higher = more binding, comparable within an allelic series) with HOXC10 [15]; 12.8 upbm affinity estimate (log intensity, higher = more binding, comparable within an allelic series) with HOXB9 [4]; 13.4 upbm affinity estimate (log intensity, higher = more binding, comparable within an allelic series) with HOXC9 [5]; 8.22 upbm affinity estimate (log intensity, higher = more binding, comparable within an allelic series) with ALX3 [17]. Further, the binding signal was 11 upbm affinity estimate (log intensity, higher = more binding, comparable within an allelic series) in the assay with HOXD13 [6]; 13.3 upbm affinity estimate (log intensity, higher = more binding, comparable within an allelic series) with HOXC9 [7]; 12.3 upbm affinity estimate (log intensity, higher = more binding, comparable within an allelic series) in the assay with HOXD13 [9]; 12.5 upbm affinity estimate (log intensity, higher = more binding, comparable within an allelic series) with HOXC10 [16]; 8.99 upbm affinity estimate (log intensity, higher = more binding, comparable within an allelic series) with ALX3 [18]; 12 upbm affinity estimate (log intensity, higher = more binding, comparable within an allelic series) in the assay with HOXD13 [10]. Also, the binding signal with HOXB9 [11] was 12.5 upbm affinity estimate (log intensity, higher = more binding, comparable within an allelic series); in the assay with HOXC9 [12], 11.6 upbm affinity estimate (log intensity, higher = more binding, comparable within an allelic series).

For the origin of these results see PMC11006913.
